Activity calls are given as the source filed them. Unless noted, the rule behind the calls is not given here.
How the values were obtained:
[1] = resazurin metabolic signal in HepG2 cells – cell-based, resazurin fluorescence, 24 h, PK04 Diversity Set, profiling panel (AID 1172); settings: HepG2 viability, higher = more signal; note: test concentration not given here
[2] = budding yeast growth changes without added modifier – OD600, strain BY4716, 24 h, basal condition, primary screen (AID 1173); settings: S. cerevisiae BY4716 growth, OD600, 24 h; higher = more signal, called active from +8 up or from −8 down
[3] = viability profiling in MM1S myeloma cells – cell-based, resazurin fluorescence, basal, 24 h, PK04 Diversity Set, profiling panel (AID 1174); settings: higher = more signal, called active from +8 up or from −8 down;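 note: MM1S multiple myeloma cell line; test concentration not given here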
[4] = target: Dihydroorotate dehydrogenase (quinone), mitochondrial (Plasmodium falciparum (isolate 3D7)) (UniProt Q08210); assay: inhibition of P. falciparum DHODH – biochemical, C-terminal His tag, absorbance 600 nm, primary screen (AID 1175); settings: PfDHODH enzyme, DCIP absorbance 600 nm; higher = more signal, called active from +8 up or from −8 down;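 note: recombinant parasite enzyme with a five histidine tag at its C terminus; test concentration not given here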
Dihydroorotate dehydrogenase (quinone), mitochondrial (Plasmodium falciparum (isolate 3D7)), sequence (Q08210 whole entry, looked up): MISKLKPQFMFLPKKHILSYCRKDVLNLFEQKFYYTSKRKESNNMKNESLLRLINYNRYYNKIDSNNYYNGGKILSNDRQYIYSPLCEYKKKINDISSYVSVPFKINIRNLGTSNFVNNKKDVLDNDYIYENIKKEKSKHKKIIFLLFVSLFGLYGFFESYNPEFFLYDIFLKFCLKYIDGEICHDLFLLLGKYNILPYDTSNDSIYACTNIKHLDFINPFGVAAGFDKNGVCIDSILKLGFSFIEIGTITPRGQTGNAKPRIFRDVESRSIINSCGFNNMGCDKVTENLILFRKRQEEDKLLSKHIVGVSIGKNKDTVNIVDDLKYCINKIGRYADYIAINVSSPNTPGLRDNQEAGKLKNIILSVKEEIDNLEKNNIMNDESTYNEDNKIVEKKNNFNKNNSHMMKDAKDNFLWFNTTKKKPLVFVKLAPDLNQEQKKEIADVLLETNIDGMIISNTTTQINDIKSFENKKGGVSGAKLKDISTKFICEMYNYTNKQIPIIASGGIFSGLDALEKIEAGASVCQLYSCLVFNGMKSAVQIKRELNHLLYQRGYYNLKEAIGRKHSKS

[5] = inhibition of PAO1 biofilm formation – strain PAO1, LB-PBS medium, absorbance 600 nm, primary screen (AID 1176); note: test concentration not given here; settings: P. aeruginosa PAO1 growth/biofilm, A600, 12 h; higher = more signal
[6] = growth modulation of vineyard yeast isolate – strain RM11-1a, OD600, basal, 24 h, primary screen (AID 1177);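 note: cultures grown under basal conditions with no added stressor; test concentration not given here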; settings: S. cerevisiae RM11-1a growth, OD600, 24 h; higher = more signal, called active from +8 up or from −8 down
[7] = growth of efflux-deficient E. coli DRC39 – strain DRC39, OD650, 24 h, E. coli filamentation inducers, primary screen (AID 1178);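 note: growth measured as culture turbidity by optical density at 650 nm; test concentration not given here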; settings: E. coli DRC39 acrAB, higher = more signal, called active from +8 up or from −8 down
[8] = growth of efflux-deficient E. coli DRC39 – strain DRC39, OD650, 48 h, E. coli filamentation inducers, primary screen (AID 1179);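 note: screen aims at cell division blockers that make cells filament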; settings: E. coli DRC39 delta-acrAB growth, higher = more signal, called active from +8 up or from −8 down
[9] = viability profiling in RPMI8226 myeloma cells – cell-based, resazurin fluorescence, basal, 24 h, PK04 Diversity Set, profiling panel (AID 1180); settings: higher = more signal;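 note: RPMI8826 multiple myeloma cell line at 5000 cells per well; test concentration not given here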
[10] = target: E3 ubiquitin-protein ligase XIAP (Homo sapiens) (UniProt P98170); assay: small molecules binding XIAP protein – biophysical, small-molecule microarray, fluorescence 635 nm, primary screen (AID 1181); settings: higher = more signal;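 note: score merges 667 nm emission and signal to noise over triplicate slides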
E3 ubiquitin-protein ligase XIAP (Homo sapiens), sequence (P98170 whole entry, looked up): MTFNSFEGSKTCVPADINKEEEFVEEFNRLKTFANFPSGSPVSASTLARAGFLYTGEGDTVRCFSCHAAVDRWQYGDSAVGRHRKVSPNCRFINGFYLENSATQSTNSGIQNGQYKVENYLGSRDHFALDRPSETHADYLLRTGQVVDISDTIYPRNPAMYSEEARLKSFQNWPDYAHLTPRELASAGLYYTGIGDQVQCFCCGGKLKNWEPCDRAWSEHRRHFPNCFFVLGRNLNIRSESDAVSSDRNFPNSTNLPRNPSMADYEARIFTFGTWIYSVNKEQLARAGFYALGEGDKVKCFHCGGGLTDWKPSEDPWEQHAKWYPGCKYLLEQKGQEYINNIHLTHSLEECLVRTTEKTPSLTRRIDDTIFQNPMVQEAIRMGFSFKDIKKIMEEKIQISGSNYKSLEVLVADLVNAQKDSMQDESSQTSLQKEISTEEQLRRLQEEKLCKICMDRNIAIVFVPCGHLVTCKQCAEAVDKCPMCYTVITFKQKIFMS

| SMILES | z-score [1] | z-score [2] | z-score [3] | composite z-score [4] | z-score [5] | z-score [6] | z-score [7] | z-score [8] | z-score [9] | composite z-score [10] |
| --- | --- | --- | --- | --- | --- | --- | --- | --- | --- | --- |
| COC(=O)C(CC#Cc1ccc2c(c1)[C@]1(C(=O)N2)[C@H](c2ccc(O)cc2)N2[C@H](c3ccccc3)[C@H](c3ccccc3)OC(=O)[C@H]2[C@@H]1C(N)=O)C(=O)OC | 1.09 | -0.773 (inactive) | 0.455 (inactive) | 0.133 (inactive) | 1.28 (inactive) | -0.864 (inactive) | 1.68 (inactive) | 2.08 (inactive) | 1.1 | 0.153 |
| COc1ccc([Si](C)(C)[C@H]2[C@H](CCO)O[C@@]3(C(=O)N(Cc4cccc(N5CCOC5=O)c4)c4ccccc43)[C@@H]2C)cc1 | -1.55 | 1.34 (inactive) | -4.67 (inactive) | -0.287 (inactive) | 2 (inactive) | 4.7 (inactive) | 0.803 (inactive) | 0.113 (inactive) | -3.21 | -0.0755 |
| COCCOC(=O)N1C(=O)[C@@]2(c3cc(C#Cc4ccc(OC)cc4)ccc31)[C@H](C(N)=O)[C@H]1C(=O)O[C@H](c3ccccc3)[C@H](c3ccccc3)N1[C@@H]2c1ccc(OCCO)cc1 | 0.0456 | 1.61 (inactive) | -1.41 (inactive) | -0.0352 (inactive) | 1.71 (inactive) | 2.42 (inactive) | -0.315 (inactive) | -0.697 (inactive) | -1.82 | -0.157 |
| CC(C)c1ccc(NN2C(C(O)c3ccccn3)C=CC3C(=O)N(c4ccccc4)C(=O)C32)cc1 (stereo not given) | -0.981 | -0.147 (inactive) | -1.17 (inactive) | 1.87 (inactive) | 0.0895 (inactive) | 1.92 (inactive) | 0.235 (inactive) | 0.0644 (inactive) | -0.698 | -0.0559 |
| COC(=O)C(CC#Cc1ccc2c(c1)[C@]1(C(=O)N2)[C@H](C(=O)N2CCc3cc(OC)c(OC)cc3C2)[C@H]2C(=O)O[C@H](c3ccccc3)[C@H](c3ccccc3)N2[C@@H]1c1ccc(O)cc1)C(=O)OC | -0.555 | 1.8 (inactive) | 1.26 (inactive) | -22.8 (active) | 3.04 (inactive) | 3.33 (inactive) | 0.414 (inactive) | 0.356 (inactive) | -0.14 | -0.167 |
| CC(C)NC(=O)[C@@H]1c2ccccc2C(=O)N(Cc2cc(C(F)(F)F)cc(C(F)(F)F)c2)[C@H]1c1ccc(CO)cc1 | 0.447 | -0.168 (inactive) | -0.0526 (inactive) | 0.357 (inactive) | 0.733 (inactive) | 0.0633 (inactive) | 1.17 (inactive) | 0.393 (inactive) | 0.25 | -0.0141 |
| COCC(=C=CC[C@@H](O)c1ccccc1OCCO)C[C@@H](O)c1ccccn1 | -0.415 | -1.42 (inactive) | -0.249 (inactive) | -10.8 (active) | 0.354 (inactive) | -0.572 (inactive) | -0.268 (inactive) | -0.268 (inactive) | -0.348 | -0.0541 |
| COCC(=C=CC[C@@H](O)c1ccccc1OCCO)C[C@@H](O)COCc1ccccc1 | 0.905 | -0.413 (inactive) | 1.26 (inactive) | -1.47 (inactive) | 0.191 (inactive) | -2.04 (inactive) | 2.4 (inactive) | 1.6 (inactive) | 0.935 | 0.145 |
| CC(C)(C)OC(=O)CC[C@@]1(C(=O)N2CCCCC2)N=C(c2ccc(OCCCO)cc2)O[C@@H]1c1ccccc1CN=[N+]=[N-] | 0.613 | 0.0243 (inactive) | 0.053 (inactive) | 0.113 (inactive) | -0.223 (inactive) | 0.978 (inactive) | -0.366 (inactive) | 0.831 (inactive) | 0.0127 | 0.183 |
| C[N+](C)(C)CCCCNC(=O)[C@H]1C[C@H]2C(=O)NCC(=O)N2[C@H]1c1ccc(O)cc1 | -0.103 | 0.105 (inactive) | -0.511 (inactive) | -29.2 (active) | 0.28 (inactive) | -0.279 (inactive) | 0.703 (inactive) | 1.35 (inactive) | -0.253 | -0.17 |
| COc1ccc(C(=O)Nc2ccc(CN3C(=O)[C@@]4(O[C@@H](CC(=O)N5Cc6ccccc6C[C@H]5CO)[C@H]([Si](C)(C)c5ccc(OC)cc5)[C@H]4C)c4ccccc43)cc2)cc1 | 0.473 | -0.273 (inactive) | -1.66 (inactive) | -3.48 (inactive) | 0.896 (inactive) | 1.23 (inactive) | 0.704 (inactive) | 0.241 (inactive) | -1.04 | -0.127 |
| [N-]=[N+]=NCc1ccccc1[C@H]1OC(c2ccc(OCCCO)cc2)=N[C@@]1(Cc1ccccc1N=[N+]=[N-])C(=O)N1CCCCC1 | -0.585 | -0.707 (inactive) | -2.42 (inactive) | -0.062 (inactive) | 0.879 (inactive) | 1.66 (inactive) | -0.457 (inactive) | 0.495 (inactive) | -2.94 | -0.0062 |
| CC(=O)NCCCC[C@@H]1NC(=O)[C@@H]2C[C@H](C(=O)NCCCC[N+](C)(C)C)[C@H](c3cccc(OCCO)c3)N2C1=O | -0.44 | 1.41 (inactive) | -1.56 (inactive) | -22.3 (active) | 0.876 (inactive) | 0.954 (inactive) | -0.0845 (inactive) | -0.629 (inactive) | -0.803 | 0.142 |
| C#CCOC(=O)N[C@H](C=CCCCC)c1ccccc1 | 0.063 | 0.578 (inactive) | -0.883 (inactive) | -0.837 (inactive) | 0.936 (inactive) | -0.0736 (inactive) | -0.467 (inactive) | -0.424 (inactive) | -0.137 | -0.0133 |
| COc1ccc([Si](C)(C)[C@H]2[C@H](CC(=O)N3CCC[C@H]3CO)O[C@@]3(C(=O)N(Cc4ccc(N5C(=O)c6cccc7cccc5c67)cc4)c4ccccc43)[C@@H]2C)cc1 | -1.83 | 0.147 (inactive) | -1.61 (inactive) | -1.84 (inactive) | 0.189 (inactive) | 1.02 (inactive) | -0.788 (inactive) | -0.848 (inactive) | -1.16 | -0.392 |
| CC[C@@H]1[C@@H]2C3C(=O)N(CC)C(=O)C3CC(=O)[C@@H]2[C@H](c2ccc(C)cc2)N1S(=O)(=O)c1ccc(C)cc1 (stereo not given in full) | -0.107 | -1.67 (inactive) | -1.27 (inactive) | -0.415 (inactive) | 0.409 (inactive) | -1.13 (inactive) | 0.694 (inactive) | 1.26 (inactive) | 0.887 | -0.0962 |
| CCCNC(=O)[C@@H]1c2ccccc2C(=O)N(CC23CC4CC(CC(C4)C2)C3)[C@H]1c1ccc(CO)cc1 | -0.411 | -0.774 (inactive) | 0.411 (inactive) | 0.627 (inactive) | 0.718 (inactive) | 0.987 (inactive) | -0.0494 (inactive) | -0.501 (inactive) | 0.748 | 1.94 |
| Cc1ccc(S[C@]2(C(=O)NCC(C)C)CC(=O)N(C3CCCCC3)[C@@H]2c2ccc(CO)cc2I)cc1 | 0.33 | -1.05 (inactive) | 0.0989 (inactive) | -0.0804 (inactive) | -0.81 (inactive) | -0.115 (inactive) | 0.12 (inactive) | 0.598 (inactive) | -0.693 | -0.0559 |
| C[C@@H]1ON(c2ccccc2)[C@H](c2ccccc2)[C@H]1C(=O)N1C(=O)OC[C@H]1Cc1ccccc1 | 1.07 | 0.534 (inactive) | 0.962 (inactive) | -0.255 (inactive) | 0.0238 (inactive) | 1.39 (inactive) | 0.884 (inactive) | 0.934 (inactive) | 0.852 | -0.1 |
| CC(C)(C)N1CC=CC23O[C@@H]4C=CCCOC(=O)C4[C@H]2C(=O)N(CCCO)[C@@H]3C1=O (stereo not given in full) | -0.884 | -0.434 (inactive) | -1.12 (inactive) | -3.53 (inactive) | -0.193 (inactive) | 0.605 (inactive) | -1.23 (inactive) | -1.27 (inactive) | -1.15 | -0.263 |
| CC(C)C[C@H]1NC(=O)[C@H](C)NC(=O)[C@@]23C(=O)N[C@@H](Cc4ccccc4)C2[C@H](C)[C@@]2(C)O[C@H]2C3/C=C/C/C=C\CNC1=O (stereo not given in full) | -0.594 | -0.49 (inactive) | 0.0114 (inactive) | -0.401 (inactive) | 0.413 (inactive) | -0.837 (inactive) | -0.599 (inactive) | -0.555 (inactive) | 0.154 | 0.0822 |
| C=C(/C(=C/C[C@@H](OC(C)=O)c1ccccc1OCCO)c1cnc2ccccc2c1)C(C)C | -1 | -1.34 (inactive) | -0.601 (inactive) | -5.68 (inactive) | 0.108 (inactive) | 0.29 (inactive) | -0.997 (inactive) | -0.667 (inactive) | -0.267 | -0.102 |
| NC(=O)NCC#Cc1ccc2c(c1)[C@]1(C(=O)N2)[C@H](c2ccc(OCCO)cc2)N2[C@H](c3ccccc3)[C@H](c3ccccc3)OC(=O)[C@H]2[C@@H]1C(=O)N1CCCCCCC1 | 0.314 | 1.64 (inactive) | -0.476 (inactive) | 0.769 (inactive) | 2.03 (inactive) | 2.58 (inactive) | -0.172 (inactive) | -1.96 (inactive) | -0.507 | 0.531 |
| CN(C)CCCC[C@@H]1NC(=O)[C@H]2C[C@@H](C(=O)NCCCCCCNC(=O)CS)[C@@H](c3ccc(O)cc3)N2C1=O | 0.183 | -0.213 (inactive) | -0.614 (inactive) | -0.368 (inactive) | 0.022 (inactive) | -0.48 (inactive) | 0.0961 (inactive) | -0.509 (inactive) | -0.892 | -0.0749 |
| COCCCNC(=O)[C@@]1(Cc2ccccc2N=[N+]=[N-])N=C(c2ccc(OCCCO)cc2)O[C@H]1c1ccccc1CN=[N+]=[N-] | -0.859 | -0.255 (inactive) | -1.2 (inactive) | 0.283 (inactive) | 1.72 (inactive) | 0.154 (inactive) | 2.63 (inactive) | 0.575 (inactive) | -2.25 | -0.183 |
